In PubChem BioAssay (EPA / NIEHS):
Where “and” joins values, the source holds several entries; their conditions need not be identical. Equal values may be shown once. Records with an inconclusive call do not appear. Some compounds were tested as several samples or in several runs, with calls that do not always agree. Calls of active or inactive are those of the source. The calls were made as follows, unless noted: active = hit-call score of the fitted dose curve at least 0.9, where 1 is the maximum; inconclusive = response in the unintended direction; inactive = score below 0.9.

Assays:
[1] = Tanguay_ZF_120hpf_NC_legacy: (Legacy) Oregon State University Tanguay Lab 120 Hour Post-fertilization zebrafish Assay for Notochord and Tail Malformation (AID 2283656)
Outline: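 Dechorionated Tropical 5D wild-type zebrafish embryos, one per well from 6 hpf, statically exposed to 120 hpf at 28C in 0.64% DMSO final. Notochord distortion scored present/absent by brightfield; dead embryos excluded.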

[2] = read-out: ABC Transporter (ABCB1), ABCB1 (gene 5243); assay: CLD_ABCB1_6hr: CellzDirect (CLD) Gene Expression Assay for ABC Transporter (ABCB1) at 6 hours (AID 2283659);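 also: hits raise ABCB1 transcript above the DMSO vehicle baseline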
Outline: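 Primary human hepatocytes (two donor preparations) dosed daily for two days with chemicals at multiple concentrations, 0.2% DMSO vehicle; harvested 6 h post-dose. ABCB1 mRNA induction quantified by qNPA chemiluminescence; gain-of-signal fitted versus DMSO.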

[3] = read-out: xenobiotic metabolism (CYP1A1), CYP1A1 (gene 1543); assay: CLD_CYP1A1_6hr: CellzDirect (CLD) Gene Expression Assay for xenobiotic metabolism (CYP1A1) at 6 hours (AID 2283661);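 also: potency for transcript induction above DMSO vehicle baseline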
Outline: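 Primary human hepatocytes from two donors, compound versus 0.2% DMSO vehicle. CYP1A1 mRNA measured 6 h after dosing by quantitative nuclease protection assay with chemiluminescent read-out; induction fitted relative to DMSO, cytotoxicity flagged by microscopy.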

[4] = test system: Thyroperoxidase (TPO), gene 54314; assay: CCTE_Simmons_AUR_rTPO: CCTE's Amplex UltraRed Assay for Thyroperoxidase (TPO) Inhibition, Simmons Lab (AID 2283662);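 as to AC50: potency for loss of signal meaning inhibition of peroxidase activity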
Outline: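 Rat thyroid microsomes (5 ug protein) were incubated with test compound (8 concentrations, 5 nM–87.5 uM final, 0.5% DMSO), 25 uM Amplex UltraRed and 300 uM H2O2 in 200 mM phosphate buffer for 30 min at 37C in the dark; fluorescence read at 544/590 nm.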

[5] = CCTE_Simmons_CellTiterGLO_HEK293T: Viability Assessment in CCTE's Assays for Thyroperoxidase (TPO) Inhibition, Simmons Lab (AID 2283665);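 as to AC50: cells exposed to compound for 24 h before readout; actives reduce ATP signal below DMSO vehicle meaning cytotoxicity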
Outline: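 HEK293T, 10 000 cells/well, DMEM + 1% FBS; 8-pt titration 5 nM–87.5 uM [final], 0.5% DMSO; 24 hr, 37C, 5% CO2; CellTiter-Glo luminescence; n=3 biological replicates.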

[6] = Tanguay_ZF_120hpf_TR_legacy: (Legacy) Oregon State University Tanguay Lab 120 Hour Post-fertilization zebrafish Assay for Touch Response (AID 2283667)
Outline: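 Tropical 5D wild-type zebrafish embryos statically exposed to 120 hpf at 28°C, sealed and dark-covered, 0.64% DMSO final; touch response scored as present/absent by brightfield microscopy at 120 hpf. Trimethyltin chloride 5 uM positive control; dead embryos not scored.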

[7] = read-out: organic anion transporter (SLCO1B1), SLCO1B1 (gene 10599); assay: CLD_SLCO1B1_6hr: CellzDirect (CLD) Gene Expression Assay for organic anion transporter (SLCO1B1) at 6 hours (AID 2283668);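 also: active means mRNA induction above DMSO baseline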
Outline: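 Primary human hepatocytes dosed daily with test chemicals (multiple concentrations) in 0.2% DMSO vehicle; harvested at 6 h. SLCO1B1 mRNA quantified by qNPA chemiluminescence, fitted as gain-of-signal versus DMSO; cytotoxicity from phase-contrast morphology flagged alongside.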

[8] = CLD_ACTIN_24hr: CellzDirect (CLD) Gene Expression Assay for Baseline Control (Actin) at 24 hours (AID 2283670)
Outline: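 Primary human hepatocytes dosed over multiple concentrations with 0.2% DMSO vehicle; actin mRNA measured at 24 h by qNPA chemiluminescence. Background control endpoint, fitted as gain of signal versus DMSO.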

[9] = read-out: xenobiotic metabolism (CYP1A1), CYP1A1 (gene 1543); assay: CLD_CYP1A1_24hr: CellzDirect (CLD) Gene Expression Assay for xenobiotic metabolism (CYP1A1) at 24 hours (AID 2283673);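 also: CYP1A1 mRNA level by quantitative nuclease protection with chemiluminescence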
Outline: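 Primary human hepatocytes dosed daily with fresh solutions in 0.2% DMSO vehicle. mRNA measured at 24 h by quantitative nuclease protection assay with chemiluminescence; gain-of-signal fit versus DMSO, with morphology-based cytotoxicity flags.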

[10] = read-out: ABC Transporter (ABCB11), ABCB11 (gene 8647); assay: CLD_ABCB11_6hr: CellzDirect (CLD) Gene Expression Assay for ABC Transporter (ABCB11) at 6 hours (AID 2283675);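 also: hits raise ABCB11 mRNA level so AC50 marks induction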
Outline: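 Human primary hepatocytes (two donor preparations) given fresh chemical daily at multiple concentrations, vehicle 0.2% DMSO. ABCB11 mRNA induction measured 6 h after dosing by qNPA chemiluminescence versus DMSO; cytotoxicity annotated from morphology.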

[11] = CLD_ACTIN_6hr: CellzDirect (CLD) Gene Expression Assay for Baseline Control (Actin) at 6 hours (AID 2283676);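 also: active means increased actin mRNA relative to DMSO vehicle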
Outline: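 Primary human hepatocytes dosed with fresh chemical solutions (vehicle 0.2% DMSO), harvested at 6 h. Actin mRNA quantified by quantitative nuclease protection assay with chemiluminescent read-out, as background control relative to DMSO.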

[12] = read-out: Cytochrome P450 2B6 (Homo sapiens) (UniProt P20813); assay: CLD_CYP2B6_6hr: CellzDirect (CLD) Gene Expression Assay for xenobiotic metabolism (CYP2B6) at 6 hours (AID 2283677);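 also: actives raise CYP2B6 transcript above DMSO baseline so AC50 marks an inducer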
Outline: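 Primary human hepatocytes dosed with chemicals at multiple concentrations, vehicle 0.2% DMSO; CYP2B6 mRNA induction measured 6 h after dosing by quantitative nuclease protection assay with chemiluminescence, gain of signal fitted relative to DMSO.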

[13] = read-out: Cytochrome P450 2C19 (Homo sapiens) (UniProt P33261); assay: CLD_CYP2C19_6hr: CellzDirect (CLD) Gene Expression Assay for xenobiotic metabolism (CYP2C19) at 6 hours (AID 2283678)
Outline: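 Primary human hepatocytes from two donor preparations were dosed daily, with 0.2% DMSO as vehicle, and harvested 6 h after dosing. CYP2C19 mRNA induction was measured by qNPA chemiluminescence and fitted as gain of signal against DMSO.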

[14] = CCTE_Padilla_ZF_144hpf_TERATOSCORE: (Legacy) CCTE's 144 Hour Post-fertilization zebrafish Assay Teratoscore, Padilla Lab (AID 2283679; active = hit-call score of the fitted dose curve at least 0.9, where 1 is the maximum; inactive = score below 0.9;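 as to AC50: zebrafish embryos with chorions exposed by immersion from 6-8 hpf to 5 dpf with daily renewal; teratogenicity score from eye scoring of death hatching and malformations at 144 hpf; higher score means more developmental defects relative to DMSO baseline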)
Outline: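 Larvae scored by eye at 144 hpf for death, hatching and malformations after a day in clean Hanks'. Before that, daily-renewed exposure at 80 uM (0.4% DMSO, 26C) from roughly 6-8 hpf through 5 dpf, 4 embryos per chemical.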

[15] = read-out: solute carrier (SLC10A1), SLC10A1 (gene 6554); assay: LTEA_HepaRG_SLC10A1: Life Technologies and Expression Analysis (LTEA) Assay for solute carrier (SLC10A1) using HepaRG (AID 2283657; active = hit-call score of the fitted dose curve at least 0.9, where 1 is the maximum; inactive = score below 0.9); settings: mRNA level, 48 h; actives raise or lower the signal
Outline: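 HepaRG cells (single lot) exposed 48 h in serum-free induction medium, 8-point half-log series from 100 uM top in 0.5% DMSO, duplicate. SLC10A1 mRNA by qRT-PCR normalised to ACTB, GAPDH, POLR2A; bidirectional fit versus DMSO.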

[16] = read-out: matrix metalloproteinase-1 (MMP1), MMP1 (gene 4312); assay: LTEA_HepaRG_MMP1: Life Technologies and Expression Analysis (LTEA) Assay for matrix metalloproteinase-1 (MMP1) using HepaRG (AID 2283658; active = hit-call score of the fitted dose curve at least 0.9, where 1 is the maximum; inactive = score below 0.9); settings: mRNA level, 48 h; actives raise or lower the signal
Outline: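 In this screen, human liver HepaRG cultures receive each chemical in duplicate for 48 h (top 100 uM, 0.5% DMSO). MMP1 expression is then quantified by TaqMan qRT-PCR with ACTB/GAPDH/POLR2A normalization.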

[17] = read-out: Cytochrome P450 (CYP24A1_1), CYP24A1 (gene 1591); assay: LTEA_HepaRG_CYP24A1_1: Life Technologies and Expression Analysis (LTEA) Assay for Cytochrome P450 (CYP24A1_1) using HepaRG (AID 2283671; active = hit-call score of the fitted dose curve at least 0.9, where 1 is the maximum; inactive = score below 0.9); settings: mRNA level, 48 h; actives raise or lower the signal
Outline: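 Differentiated human HepaRG cells in serum-free induction medium, exposed 48 h in duplicate to eight half-log concentrations from 100 uM top, 0.5% DMSO. Transcript measured by TaqMan qRT-PCR, normalised to ACTB, GAPDH, POLR2A; bidirectional fitting versus DMSO.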

[18] = read-out: Cytochrome P450 3A4 (Homo sapiens) (UniProt P08684); assay: CLD_CYP3A4_6hr: CellzDirect (CLD) Gene Expression Assay for xenobiotic metabolism (CYP3A4) at 6 hours (AID 2283680)
Outline: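 Primary human hepatocytes (two donor preparations) dosed; CYP3A4 mRNA harvested at 6 h and quantified by qNPA chemiluminescence. Gain of signal fitted against 0.2% DMSO vehicle; cytotoxicity flagged by phase-contrast morphology.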

[19] = read-out: xenobiotic metabolism (CYP1A2), CYP1A2 (gene 1544); assay: CLD_CYP1A2_6hr: CellzDirect (CLD) Gene Expression Assay for xenobiotic metabolism (CYP1A2) at 6 hours (AID 2283663);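 also: potency is for induction meaning a rise in mRNA above DMSO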
Outline: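 Primary human hepatocytes from two donor preparations, dosed daily with multiple concentrations in 0.2% DMSO and harvested at 6 h. CYP1A2 mRNA induction measured by chemiluminescent qNPA, gain of signal fitted against DMSO; cytotoxicity flagged morphologically.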

Measured: AC50

Chain of Cytochrome P450 2C19 (Homo sapiens) (P33261 whole entry, looked up): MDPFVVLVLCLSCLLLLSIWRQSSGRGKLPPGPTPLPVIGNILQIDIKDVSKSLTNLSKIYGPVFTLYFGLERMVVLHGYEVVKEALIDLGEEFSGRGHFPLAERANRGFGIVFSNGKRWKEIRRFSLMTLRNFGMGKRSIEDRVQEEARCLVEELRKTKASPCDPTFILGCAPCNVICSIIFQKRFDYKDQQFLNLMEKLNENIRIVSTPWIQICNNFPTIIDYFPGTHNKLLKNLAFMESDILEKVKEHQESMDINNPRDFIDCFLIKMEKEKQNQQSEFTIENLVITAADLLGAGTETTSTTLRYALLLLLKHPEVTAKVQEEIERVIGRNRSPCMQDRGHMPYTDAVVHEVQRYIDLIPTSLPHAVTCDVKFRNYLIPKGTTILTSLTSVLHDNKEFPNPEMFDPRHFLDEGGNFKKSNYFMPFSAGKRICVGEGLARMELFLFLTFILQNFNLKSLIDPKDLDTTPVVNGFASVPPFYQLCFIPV
Chain of Cytochrome P450 3A4 (Homo sapiens) (P08684 whole entry, looked up): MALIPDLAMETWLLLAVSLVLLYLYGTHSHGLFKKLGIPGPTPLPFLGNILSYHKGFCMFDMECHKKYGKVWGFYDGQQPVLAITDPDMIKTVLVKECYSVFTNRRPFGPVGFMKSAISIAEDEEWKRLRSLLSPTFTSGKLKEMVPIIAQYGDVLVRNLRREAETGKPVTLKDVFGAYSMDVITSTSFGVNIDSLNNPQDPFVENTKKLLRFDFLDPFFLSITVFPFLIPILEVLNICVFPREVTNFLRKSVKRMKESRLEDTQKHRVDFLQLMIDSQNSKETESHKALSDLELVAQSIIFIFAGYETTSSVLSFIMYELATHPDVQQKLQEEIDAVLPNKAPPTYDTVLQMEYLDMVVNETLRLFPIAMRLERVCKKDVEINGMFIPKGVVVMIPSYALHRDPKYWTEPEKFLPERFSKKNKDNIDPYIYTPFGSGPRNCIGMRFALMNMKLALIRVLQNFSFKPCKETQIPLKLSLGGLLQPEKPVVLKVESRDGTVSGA

CCCCNC(=O)n1c(NC(=O)OC)nc2ccccc21
active: [3] 3.66 µM | [6] 19.2 µM | [9] 20 µM | [12] 4.17 µM | [14] 1.29 µM
not listed: [15] | [16] | [17] | [18] | [19]
inactive: all other assays above

OC(c1ccc(Cl)cc1)(c1cncnc1)c1ccccc1Cl (stereo unspecified)
active: [15] 24.1 µM | [16] 59.8 µM | [9] 7.86 µM | [14] 32.2 µM
not listed: [3] | [4] | [5] | [12] | [13] | [19]
inactive: all other assays above

Oc1ccccc1-c1ccccc1
inactive: [1] | [2] | [6] | [7] | [8] | [10]
active: [4] 35.2 µM | [5] 97.1 µM | [9] 35.9 µM | [14] 53.4 µM

CCCCOC(=O)c1ccccc1C(=O)OCCCC
active: [3] 3.36 µM and 5.18 µM | [9] 4.22 µM | [14] 1.83 µM
inactive: [1] | [2] | [6] | [7] | [8] | [9] | [10] | [11] | [13] | [18]

COc1cnc(OC)n2nc(NS(=O)(=O)c3c(OCC(F)F)cccc3C(F)(F)F)nc12
active: [3] 0.121 µM | [18] 8.34 µM
inactive: [1] | [2] | [7] | [8] | [9] | [11] | [13] | [14]

CCCC1COC(Cn2cncn2)(c2ccc(Cl)cc2Cl)O1 (stereo unspecified)
active: [19] 3.01 µM | [5] 79.7 µM | [6] 9.51 µM | [9] 6.46 µM | [14] 26.5 µM
inactive: [1] | [2] | [4] | [8] | [11] | [18]

N#Cc1nn(-c2c(Cl)cc(C(F)(F)F)cc2Cl)c(N)c1S(=O)C(F)(F)F (stereo unspecified)
inactive: [1] | [2] | [6] | [8] | [9] | [10] | [18]
active: [12] 2.91 µM | [14] 31.1 µM

CC1COC(Cn2cncn2)(c2ccc(Oc3ccc(Cl)cc3)cc2Cl)O1 (stereo unspecified)
active: [5] 27.9 µM | [9] 1.94 µM | [14] 5.5 µM
inactive: [1] | [2] | [4] | [6] | [7] | [11]

COP(=S)(OC)Oc1nc(Cl)c(Cl)cc1Cl
active: [4] 4.62 µM | [5] 85.6 µM | [6] 97.7 µM | [9] 3.97 µM | [14] 34.7 µM
inactive: [1] | [2] | [7] | [10] | [11] | [18]

CCCN(CCC)c1c([N+](=O)[O-])cc(S(N)(=O)=O)cc1[N+](=O)[O-]
active: [5] 27.1 µM [middle of 5 runs] | [9] 4.81 µM | [14] 15.8 µM and 15.6 µM
inactive: [1] | [2] | [4] | [6] | [7] | [10] | [18]

Cc1c(F)c(F)c(COC(=O)C2C(/C=C(\Cl)C(F)(F)F)C2(C)C)c(F)c1F (stereo unspecified)
inactive: [1] | [2] | [7] | [8] | [9] | [10] | [11] | [18]
active: [6] 3.23 µM | [12] 20 µM | [14] 0.00676 µM
